Screening data as filed in PubChem BioAssay.
This is a sample that favours compounds with a hit; in the whole collection about 2.1% have one here.
PfHsp90 set2 – reduces growth (ATP signal) of yeast expressing P. falciparum Hsp90. S. cerevisiae expressing PfHsp90, BacTiter-Glo ATP, 48 h; yeast lacking PDR1 and PDR3 efflux regulators. inhibition, % at 9.4 µM. 310,000 compounds, 0.32% hits. AID 504621;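 active = every replicate shows inhibition above about 80%, whatever the replicate mean, limit read from the data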;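 note: 0% = DMSO neutral controls and 100% = 20 µM radicicol positive controls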
SIRT5 block – sirtuin-5 (human) deacylase inhibition. 330,000 compounds, 1.1% hits. Q9NXA8. Purified SirT5, succinyl-peptide AMC, trypsin-coupled fluorescence. AID 652115. inhibition, % at 15 µM; in the data active = inhibition above about 15%
Target sequence (Q9NXA8 whole entry, looked up): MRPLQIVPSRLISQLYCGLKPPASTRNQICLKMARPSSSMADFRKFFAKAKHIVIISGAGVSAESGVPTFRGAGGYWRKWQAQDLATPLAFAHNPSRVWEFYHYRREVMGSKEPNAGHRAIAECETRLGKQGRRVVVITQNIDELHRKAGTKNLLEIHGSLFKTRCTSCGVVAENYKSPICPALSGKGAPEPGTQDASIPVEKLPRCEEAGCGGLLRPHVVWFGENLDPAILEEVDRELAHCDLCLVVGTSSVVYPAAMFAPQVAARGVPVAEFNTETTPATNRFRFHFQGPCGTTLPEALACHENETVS
NSD2 inh – inhibitors of human histone methyltransferase NSD2. O96028. NSD2 peptide methylation, AlphaScreen, 120 min. inhibition, % at 12.5 µM. 310,000 compounds, 0.54% hits. AID 743445; in the data active = inhibition above about 50%
ARNT TACC3 PPI – ARNT/TACC3 interaction disruption; Q9Y6A5; AlphaScreen His-ARNT PAS-B/GST-TACC3 binding, luminescence; TACC3 fragment carries E629A point mutation; inhibition, % at 9.99 µM; 390,000 compounds, 0.66% hits; AID 623870;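 active = mean inhibition of replicates at least 50% and at least half of replicates each reaching 50%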;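 note: 0% = complete ARNT plus TACC3 wells and 100% = ARNT alone without TACC3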
CASP6 VEID inh – blocks human caspase-6 cleavage activity. AID 686996. purified caspase-6, Z-VEID-R110 cleavage fluorescence. 350,000 compounds, 0.53% hits. inhibition, % at 12.5 µM. P55212;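 active = mean inhibition across replicates at least about 35%, with every replicate also reaching that limit, limit read from the data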;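 note: 0% = median of neutral control wells and 100% = no fluorescence left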
Target sequence (P55212 24-179 limits assumed): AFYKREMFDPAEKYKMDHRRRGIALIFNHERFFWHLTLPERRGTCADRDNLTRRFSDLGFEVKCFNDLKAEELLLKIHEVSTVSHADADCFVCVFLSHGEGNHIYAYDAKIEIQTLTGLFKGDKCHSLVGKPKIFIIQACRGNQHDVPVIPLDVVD
Target sequence (P55212 194-293 limits assumed): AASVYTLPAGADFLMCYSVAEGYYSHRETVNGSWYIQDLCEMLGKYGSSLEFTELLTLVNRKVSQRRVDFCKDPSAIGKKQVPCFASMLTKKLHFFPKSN
Alpha artifact – counter-screen for NSD2 inhibitors: AlphaScreen artifacts; AID 1053174; shares compounds with NSD2 inh; 1,500 compounds, 9.4% hits; AC35, µM (titrated, usually from 10 µM), inactives show top-dose activity change, negative = signal loss; AlphaScreen artifact counterscreen, preloaded methylated H4 peptide; call rule not given here
* marks the source's active call; other numbers are inactive results; . = no result given.

SMILES	PfHsp90 set2	SIRT5 block	NSD2 inh	ARNT TACC3 PPI	CASP6 VEID inh	Alpha artifact
Cc1cccc(S(=O)(=O)N2C[C@H]3[C@@H](c4ccccc42)[C@@H](CO)N3Cc2cccnc2)c1	.	0	.	-4	-3	.
CC(C)(C)C1CCC2(CC1)C(Nc1cccc(C(F)(F)F)c1)=NC(=S)N2CC#N (stereo unspecified)	.	.	64*	8	.	2%
CN(CC(=O)Nc1ccc(Cl)c(C(F)(F)F)c1)C(=O)c1cc(=O)[nH]c2ccccc12	-12	2	-7	8	4	.
CCN(CC)CCNC(=O)c1cccc(NC(=O)C(=O)c2cc(Br)ccc2NC(C)=O)c1	15	-1	57*	3	-13	-3%
CNCc1ccc(OCc2ccccc2)c(OC)c1	.	.	53*	0	.	-1%
O=C(Nc1ccc(Nc2ccccc2)cc1)C(Cl)Cl	17	.	1	3	.	.
COc1ccccc1NC(=O)N(C)C[C@H]1Oc2ncc(Br)cc2C(=O)N([C@@H](C)CO)C[C@H]1C	.	-1	.	-12	0	.
C/C(C/C(C)=C1/SC(=S)NC1=O)=C1\SC(=S)NC1=O	-36	49*	132*	14	.	-15%
CC(C)(C)c1cc(C(=O)N/N=C/c2ccncc2)n[nH]1	-16	0	55*	4	5	1%
COc1cccc(S(=O)(=O)N(C)C[C@@H]2Oc3ncc(-c4cccc(F)c4)cc3C(=O)N([C@H](C)CO)C[C@@H]2C)c1	.	6	.	-5	-2	.
O=C(Nc1cccc(Br)c1)C1CCCC1	.	2	0	.	-2	.
O=C(C[C@@H]1C[C@H]2c3cc(NC(=O)NC4CCCCC4)ccc3O[C@H]2[C@@H](CO)O1)NCc1ccccc1	.	2	.	-12	-2	.
O=C1C(=O)N(CCS(=O)(=O)c2ccccc2)c2ccc(F)cc21	11	-3	100*	1	5	2%
COc1ccc(-c2csc3nc[nH]c(=O)c23)cc1OC	13	0	-1	10	3	.
COc1ccccc1CNC(=O)C[C@@H]1CC[C@H]2[C@H](COc3ccc(NC(=O)Nc4ccc(F)c(F)c4)cc3C(=O)N2C)O1	.	3	.	20	0	.
Cc1cccc(C)c1OCC(O)CNS(=O)(=O)c1ccccc1C(=O)N1CCCCC1 (stereo unspecified)	.	.	105*	-2	.	-6%
CC12CCC(C)(c3nc4ccccc4nc31)C2(C)C	9	-3	53*	-1	-3	-3%
CN(C)CC(=O)Nc1ccc2c(c1)[C@H]1C[C@H](CC(=O)N3CCOCC3)O[C@H](CO)[C@H]1O2	.	.	.	5	.	.
COc1ccc(-c2ccc3n(c2=O)C[C@H]2[C@H](CO)[C@@H](C(=O)N4CCOCC4)[C@@H]3N2C)cc1	.	-35	.	0	5	.
CCCCCOC(=O)c1c(N)n(CCOC)c2nc3ccccc3nc12	-67	.	61*	-7	.	8%
Cc1[nH][nH]c(=O)c1C(c1ccc(N(C)C)c(Br)c1)c1c(C)[nH][nH]c1=O	-8	8	.	5	0	.
O=C(Cc1ccccc1Cl)NC1(O)C(=O)c2ccccc2C1=O	-10	-1	94*	.	15	4%
O=C(/C=C/c1ccco1)NC(=S)Nc1ccccc1N1CCCC1	-8	.	4	.	.	.
CSc1nc(N)nc(N(C)C)n1	-7	-5	61*	-2	-1	1%
NC(=S)N=Nc1c(O)n(CCCl)c2ccc(Cl)cc12	14	-1	-2	0	-4	.
SMILES	PfHsp90 set2	SIRT5 block	NSD2 inh	ARNT TACC3 PPI	CASP6 VEID inh	Alpha artifact
COc1ccc(C2=NNC(c3cccs3)=Nc3ccc(OC)cc32)cc1	1	.	51*	6	.	-14%
Nc1ccc2nn(-c3cc([N+](=O)[O-])ccc3O)nc2c1	-70	1	79*	0	7	-1%
CNC(=O)C[C@H]1CC[C@H]2[C@@H](COc3ccc(NC(=O)NC4CCCC4)cc3C(=O)N2C)O1	.	-3	.	-2	-5	.
C[C@H]1CN([C@@H](C)CO)C(=O)c2cc(NS(=O)(=O)c3ccc(F)cc3)ccc2O[C@@H]1CN(C)Cc1ccc(Cl)c(Cl)c1	.	0	.	1	26	.
CO[C@H]1CN(C)C(=O)c2ccc(NS(=O)(=O)c3ccccc3)cc2OC[C@@H](C)N(Cc2ccccn2)C[C@@H]1C	.	.	.	20	-1	.
O=C(Nc1nc2c(Cl)cccc2s1)C1CC1	32	1	-10	2	5	.
CCN(CC)CCSc1nc2ccccc2c(=S)n1-c1ccccc1	.	0	108*	.	-8	-15%
CN(C)CCCNC(=O)C[C@@H]1CC[C@H](NS(=O)(=O)c2ccccc2)[C@@H](CO)O1	.	8	.	2	1	.
O=C(C1CCCC1)N1CC(=O)N2[C@H](C1)[C@@H](c1ccc(C#CCc3ccccc3)cc1)[C@@H]2CO	.	2	.	.	1	.
COc1ccc(NS(=O)(=O)c2cc(NC(=O)COc3ccccc3)ccc2N2CCOCC2)cc1	1	.	60*	-2	-3	-3%
CC(N)=Nc1ccc([N+](=O)[O-])cc1	0	.	-3	-4	.	.
CC1=CS(=O)(=O)CC1Sc1ncn[nH]1 (stereo unspecified)	-51	.	144*	-6	.	-5%
C[C@H](CO)N1C[C@H](C)[C@@H](CN(C)C(=O)C2CC2)Oc2cc(Br)ccc2S1(=O)=O	.	-13	.	-1	-2	.
CNCCCOc1cccc(Oc2ccccc2)c1	8	2	127*	0	1	0%
O=C1C(Cl)=C(NCCN2CCOCC2)C(=O)c2ccccc21	1	-3	101*	66*	70*	1%
COc1cc(OC)c(OC)cc1/C=N/NC(=O)c1ccc2nc[nH]c2c1	-3	-3	-2	4	-3	.
CC(=O)Nc1ccc(S(=O)(=O)Nc2nc3ccccc3nc2Nc2cccc(O)c2)cc1	21	5	.	-9	3	.
Cc1cccc(C)c1NC(=O)c1c[nH]c2ccccc12	0	0	143*	-1	-2	3%
Cc1cc(-c2n[nH]c(=S)n2N=Cc2cccc(OCc3ccccc3)c2)n[nH]1	.	.	63*	.	.	-9%
Cn1c(NNC(=O)c2c(F)cccc2F)cc(=O)n(C)c1=O	4	-4	62*	1	24	-4%
CC(C)Sc1nnc([C@H](Cc2c[nH]c3ccccc23)NC(=O)OC(C)(C)C)o1	3	.	54*	-6	.	-7%
C[C@@H]1CN([C@H](C)CO)S(=O)(=O)c2ccc(C3=CCCCC3)cc2O[C@H]1CN(C)Cc1ccccn1	.	6	.	5	3	.
COc1cc(-c2nnc(SCc3cc(=O)oc4cc(O)c(O)cc34)o2)cc(OC)c1OC	.	.	83*	0	.	0.99µM*
COc1ccc(S(=O)(=O)N(C)C[C@H]2OCCCC[C@H](C)Oc3ccc(NS(=O)(=O)c4ccccc4)cc3C(=O)N([C@H](C)CO)C[C@@H]2C)cc1	.	10	.	-8	-1	.
O=C(O)c1cccc(-n2cccc2/C=N/O)c1	-2	.	52*	2	.	-10%
